Inconclusive results are not listed. Activity calls are given as the source filed them. Unless noted, calls come from the whole dose curve.
Key:
[1] = Nuclear factor erythroid 2-related factor 2/antioxidant responsive element (Nrf2/ARE) small molecule agonists: qHTS cell viability counter screen in human keratinocytes (AID 1919968; active = well fitted curve in the direction sought with a large enough effect in the repeat runs; an effect the other way counts as inactive or inconclusive; note: nearly all actives have a fitted effect of over 55% in size; note: potency is the fitted concentration of half-maximal effect)
Procedure, shortened: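 Viability counter-screen: KeratinoSens reporter cells, DMSO-delivered compounds, 23 h at 37 C, CellTiter-Fluor fluorescence.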

[2] = target: KiSS-1 receptor (Homo sapiens) (UniProt Q969F8); assay: Human kisspeptin (KISS1R) small molecule agonists, calcium flux assay in KISS1R-HEK293 cells (AID 1920064; active = well fitted curve in the direction sought with a large enough effect in the repeat runs; an effect the other way counts as inactive or inconclusive)
Sequence of KiSS-1 receptor (Homo sapiens) (Q969F8 whole entry, looked up): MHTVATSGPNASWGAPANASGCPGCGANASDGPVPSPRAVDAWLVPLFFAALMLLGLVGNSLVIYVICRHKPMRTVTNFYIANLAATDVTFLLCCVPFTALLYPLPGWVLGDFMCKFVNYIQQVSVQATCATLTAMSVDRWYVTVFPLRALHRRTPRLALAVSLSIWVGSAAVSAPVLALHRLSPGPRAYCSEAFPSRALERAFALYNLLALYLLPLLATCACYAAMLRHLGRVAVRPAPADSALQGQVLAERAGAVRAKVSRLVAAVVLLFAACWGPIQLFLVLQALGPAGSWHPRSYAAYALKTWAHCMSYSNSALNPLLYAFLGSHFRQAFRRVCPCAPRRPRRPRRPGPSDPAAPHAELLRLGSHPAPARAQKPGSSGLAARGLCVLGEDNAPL
Procedure, shortened: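 Intracellular calcium mobilization in KISS1R-HEK293 cells was recorded by fluorescence (Ex/Em 480/540) for 3 min following compound addition to cells pre-loaded 1 h with calcium dye.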

[3] = G protein-coupled receptor (GPCR) small molecule agonists, calcium flux assay: HEK293 wild type cell line counter screen (AID 1920065)
Procedure, shortened: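 In this agonist-mode screen, ATP is the positive control and DMSO the vehicle. Cells grow 18 h before a 1 h dye incubation at 37 C; signal is taken at Ex/Em 480/540 over 3 min.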

[4] = p53 small molecule agonists, cell-based qHTS assay with human liver microsomes (AID 1963577);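 note: p53 response element beta-lactamase reporter cells with liver microsomes plus NADPH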
Procedure, shortened: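 HLM-supplemented p53RE-bla reporter assay: 16 h compound exposure at 37 C, microsomes and NADPH each 0.5 mg/mL final, read by fluorescence intensity.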

[5] = p53 small molecule agonists, cell-based qHTS assay with rat liver microsomes (AID 1963578)
Procedure, shortened: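 Quantitative HTS of the Tox21 10K library: p53RE-bla cells, rat liver microsomes plus NADPH at 0.5 mg/mL final each, 16 h at 37 C, beta-lactamase fluorescence detection.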

[6] = p53 small molecule agonists, cell-based qHTS assay with rat liver microsomes: qHTS cell viability counter screen (AID 1963580); note: nearly all actives have a fitted effect of over 45% in size
Procedure, shortened: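 p53RE-bla HCT-116 cells (4,000/well) rested 5 h at 37 C, then given Tox21 compounds in DMSO with rat liver microsomes (0.5 mg/mL final) plus NADPH (0.5 mg/mL final) for 16 h at 37 C. Viability read by CellTiter-Glo luminescence after 30 min at room temperature.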

[7] = target: 5-hydroxytryptamine receptor 2A (Homo sapiens) (UniProt P28223); assay: 5-hydroxytryptamine receptor 2A (HTR2A) small molecule antagonists, cell-based qHTS assay (AID 1963586); note: nearly all actives have a fitted effect of over 45% in size
Sequence of 5-hydroxytryptamine receptor 2A (Homo sapiens) (P28223 whole entry, looked up): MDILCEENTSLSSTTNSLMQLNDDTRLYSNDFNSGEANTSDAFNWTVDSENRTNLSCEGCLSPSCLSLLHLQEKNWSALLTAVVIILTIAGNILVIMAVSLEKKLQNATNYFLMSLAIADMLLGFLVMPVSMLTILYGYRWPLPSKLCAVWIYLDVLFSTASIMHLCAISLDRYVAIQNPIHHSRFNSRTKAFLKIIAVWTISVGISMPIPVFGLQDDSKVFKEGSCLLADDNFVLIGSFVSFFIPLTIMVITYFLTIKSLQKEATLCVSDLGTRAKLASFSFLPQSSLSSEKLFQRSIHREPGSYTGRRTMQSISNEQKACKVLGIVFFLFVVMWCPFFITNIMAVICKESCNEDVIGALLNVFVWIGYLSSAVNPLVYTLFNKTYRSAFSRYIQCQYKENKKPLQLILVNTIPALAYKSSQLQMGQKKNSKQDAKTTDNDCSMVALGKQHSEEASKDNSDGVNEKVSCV
Procedure, shortened: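 Antagonist-mode intracellular calcium assay: DOI (4 nM) added after 5 min compound pre-incubation at room temperature to dye-loaded HTR2A-CHO cells. Fluorescence followed for 3 min, sampled every second.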

[8] = target: 5-hydroxytryptamine receptor 2A (Homo sapiens) (UniProt P28223); assay: 5-hydroxytryptamine receptor 2A (HTR2A) small molecule agonists, cell-based qHTS assay (AID 1963587); note: nearly all actives have a fitted effect of over 30% in size
Procedure, shortened: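 HTR2A-CHO cells, plated 18 h at 37 C/5% CO2, dye-loaded 1 h at 37 C; compounds in DMSO added by pin tool (agonist mode). Intracellular calcium flux read as kinetic fluorescence on FDSS over 2 min at 1 s intervals.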

[9] = target: Muscarinic acetylcholine receptor M1 (Homo sapiens) (UniProt P11229); assay: Cholinergic receptor muscarinic 1 (CHRM1) small molecule antagonists, cell-based qHTS assay (AID 1963588); note: nearly all actives have a fitted effect of over 40% in size
Sequence of Muscarinic acetylcholine receptor M1 (Homo sapiens) (P11229 whole entry, looked up): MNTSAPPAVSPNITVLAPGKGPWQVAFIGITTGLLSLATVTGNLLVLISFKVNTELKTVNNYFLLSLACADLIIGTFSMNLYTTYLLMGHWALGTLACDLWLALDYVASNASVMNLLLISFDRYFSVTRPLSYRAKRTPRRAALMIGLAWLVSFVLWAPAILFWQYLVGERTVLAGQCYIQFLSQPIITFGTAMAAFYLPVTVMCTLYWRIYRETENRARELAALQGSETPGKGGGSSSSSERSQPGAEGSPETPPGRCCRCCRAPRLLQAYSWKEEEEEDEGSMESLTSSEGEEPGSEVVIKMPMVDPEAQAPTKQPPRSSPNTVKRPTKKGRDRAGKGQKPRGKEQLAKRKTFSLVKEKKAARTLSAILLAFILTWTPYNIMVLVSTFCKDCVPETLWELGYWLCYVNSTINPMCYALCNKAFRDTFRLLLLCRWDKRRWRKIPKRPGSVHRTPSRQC
Procedure, shortened: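 CHRM1-CHO calcium-flux assay, antagonist mode. Cells were seeded 18 h, dye-loaded 1 h at 37 C and given compound for 5 min at RT, then acetylcholine was added at 50nM. FDSS fluorescence was read 3 min; 15 concentrations, three runs.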

[10] = target: Muscarinic acetylcholine receptor M1 (Homo sapiens) (UniProt P11229); assay: Cholinergic receptor muscarinic 1 (CHRM1) small molecule agonists, cell-based qHTS assay (AID 1963589); note: nearly all actives have a fitted effect of over 35% in size
Procedure, shortened: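 Stable CHRM1-CHO cells (human receptor) were incubated 18 h, dye-loaded for 1 h at 37 C and exposed to test compounds for agonist activity, with calcium-dependent fluorescence followed kinetically.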

[11] = target: Beta-2 adrenergic receptor (Homo sapiens) (UniProt P07550); assay: Adrenergic beta2 receptor (ADRB2) small molecule antagonists, cell-based qHTS assay (AID 1963592); note: series mostly up to about 92 µM; nearly all actives have a fitted effect of over 50% in size
Sequence of Beta-2 adrenergic receptor (Homo sapiens) (P07550 whole entry, looked up): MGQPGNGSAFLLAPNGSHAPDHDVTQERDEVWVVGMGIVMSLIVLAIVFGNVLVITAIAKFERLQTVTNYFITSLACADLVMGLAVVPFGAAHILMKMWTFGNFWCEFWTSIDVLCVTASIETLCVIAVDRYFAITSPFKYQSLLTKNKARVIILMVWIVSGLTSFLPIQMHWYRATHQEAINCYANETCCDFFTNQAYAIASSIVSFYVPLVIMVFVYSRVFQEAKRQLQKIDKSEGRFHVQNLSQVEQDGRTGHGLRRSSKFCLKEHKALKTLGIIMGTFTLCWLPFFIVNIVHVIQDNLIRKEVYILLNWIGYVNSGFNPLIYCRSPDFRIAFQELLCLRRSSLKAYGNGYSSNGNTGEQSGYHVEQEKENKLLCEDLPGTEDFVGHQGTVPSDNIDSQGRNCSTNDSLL
Procedure, shortened: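 Cells (CHO, stable ADRB2 overexpression) incubated 18-20hr at 37C; compounds added from DMSO; agonist mix (1nM isoproterenol, 100uM IBMX, 25uM Ro-20-1724) added; 0.5hr RT; d2-cAMP and anti-cAMP-cryptate added; 1hr RT; 665/615 nm read.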

[12] = target: D(2) dopamine receptor (Homo sapiens) (UniProt P14416); assay: Dopamine D2 receptor (DRD2) small molecule antagonists, cell-based qHTS assay (AID 1963595; active = well fitted inhibition curve with a large enough effect in the signal ratio in the repeat runs, with a control signal flat; the % refers to the signal ratio; note: potency is the fitted concentration of half-maximal effect)
Sequence of D(2) dopamine receptor (Homo sapiens) (P14416 whole entry, looked up): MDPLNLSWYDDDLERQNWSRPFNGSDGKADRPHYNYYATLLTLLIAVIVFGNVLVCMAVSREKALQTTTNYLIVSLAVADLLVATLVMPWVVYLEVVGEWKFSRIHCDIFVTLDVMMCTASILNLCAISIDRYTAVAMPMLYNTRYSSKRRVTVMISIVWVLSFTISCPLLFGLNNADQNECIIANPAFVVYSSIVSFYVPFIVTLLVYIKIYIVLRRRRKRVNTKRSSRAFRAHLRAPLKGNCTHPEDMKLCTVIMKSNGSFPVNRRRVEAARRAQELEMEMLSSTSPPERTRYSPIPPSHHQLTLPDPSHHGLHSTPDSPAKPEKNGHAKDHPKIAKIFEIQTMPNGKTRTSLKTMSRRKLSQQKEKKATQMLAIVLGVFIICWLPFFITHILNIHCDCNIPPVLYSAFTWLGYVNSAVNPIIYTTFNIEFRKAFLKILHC
Procedure, shortened: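 Antagonist mode in DRD2-HEK293 cells: after compound addition with 0.1 mM Ro20-1724, cells received quinpirole (12 nM) and NKH477 (200 nM) for 30 min at room temperature; HTRF cAMP read after 1 h detection.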

[13] = p53 small molecule agonists, cell-based qHTS assay with human liver microsomes: qHTS cell viability counter screen (AID 1963579); note: nearly all actives have a fitted effect of over 45% in size; note: potency is the fitted concentration of half-maximal effect
Procedure, shortened: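 Viability of p53RE-bla cells is measured as CellTiter-Glo luminescence following a 16 h, 37 C incubation with compound, liver microsomes from human donors and NADPH.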

[14] = p53 small molecule agonists, cell-based qHTS assay: qHTS cell viability counter screen (AID 1963581); note: nearly all actives have a fitted effect of over 45% in size
Procedure, shortened: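 Compounds are pinned onto HCT-116 p53RE-bla cells and left 16 h at 37 C. Following the reporter FRET read, ATP is quantified by CellTiter-Glo luminescence after 30 min at room temperature.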

[15] = cAMP Responsive Elements (CRE) small molecule agonists, cell-based qHTS assay (AID 1963590)
Procedure, shortened: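 FRET-based beta-lactamase readout (LiveBLAzer B/G, 2 h RT) quantified CRE activation in HEK 293T CRE-bla cells after 3 h treatment with DMSO-dissolved compounds.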

[16] = cAMP Responsive Elements (CRE) small molecule antagonists, cell-based qHTS assay (AID 1963591; active = well fitted inhibition curve with a large enough effect in the signal ratio in the repeat runs, not every such curve was filed as active; the % refers to the signal ratio)
Procedure, shortened: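 qHTS in CRE-bla HEK 293T cells: compound in DMSO, then 0.25 uM NKH477 (final), 3 h at 37 °C/5% CO2; beta-lactamase FRET read-out after 2 h substrate incubation.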

[17] = target: Beta-2 adrenergic receptor (Homo sapiens) (UniProt P07550); assay: Adrenergic beta2 receptor (ADRB2) small molecule agonists, cell-based qHTS assay (AID 1963593);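 note: CHO cells stably overexpressing human ADRB2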
Procedure, shortened: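 CHO cells stably over-expressing ADRB2 were plated overnight at 37C, then dosed with compounds plus a stimulation mix containing 100uM IBMX and 25uM Ro-20-1724 for 0.5hr at room temperature. cAMP was measured by HTRF competition, 1hr.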

[18] = target: D(2) dopamine receptor (Homo sapiens) (UniProt P14416); assay: Dopamine D2 receptor (DRD2) small molecule agonists, cell-based qHTS assay (AID 1963594); note: nearly all actives have a fitted effect of over 35% in size
Procedure, shortened: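 HEK293 cells stably expressing DRD2 were cultured 24 h at 37 C, then given Ro20-1724 (0.1 mM final) and compounds for 10 min at room temperature. NKH477 (200nM) was then added for 30 min. cAMP was read by HTRF.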

[19] = target: Gonadotropin-releasing hormone receptor (Homo sapiens) (UniProt P30968); assay: Human gonadotropin-releasing hormone receptor (GnRHR) small molecule agonists, calcium flux assay in GnRHR-HEK293 cells (AID 1920063); note: nearly all actives have a fitted effect of over 35% in size
Sequence of Gonadotropin-releasing hormone receptor (Homo sapiens) (P30968 whole entry, looked up): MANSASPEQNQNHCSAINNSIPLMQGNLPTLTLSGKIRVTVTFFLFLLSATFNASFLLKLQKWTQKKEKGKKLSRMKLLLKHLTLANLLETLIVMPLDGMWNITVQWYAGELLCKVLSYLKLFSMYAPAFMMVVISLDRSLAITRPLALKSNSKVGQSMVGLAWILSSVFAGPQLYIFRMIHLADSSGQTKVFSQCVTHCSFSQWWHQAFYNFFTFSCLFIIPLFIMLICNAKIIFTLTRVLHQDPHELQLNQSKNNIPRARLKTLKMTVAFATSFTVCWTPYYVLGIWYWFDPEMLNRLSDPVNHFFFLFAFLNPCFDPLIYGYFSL
Procedure, shortened: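 Tox21-format agonist screen using human GnRHR-expressing HEK293 cells and a fluorescent calcium dye; kinetic 3-min fluorescence reading after compound addition, 15-point concentration series run in triplicate.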

[20] = p53 small molecule agonists, cell-based qHTS assay (AID 1963582; active = well fitted activation curve with a large enough effect in the signal ratio in the repeat runs, not every such curve was filed as active; the % refers to the signal ratio)
Procedure, shortened: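 Agonist activity was scored from beta-lactamase FRET fluorescence in p53RE-bla cells treated 16 h at 37 C with compounds in DMSO, substrate incubation being 2 h at room temperature.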

Measured: Potency

CCCCC[C@H](O)/C=C/[C@H]1[C@H](O)CC(=O)[C@@H]1C/C=C\CCCC(=O)O
active: [12] 7.5 nM
not listed: [13] | [14] | [15] | [16] | [17] | [18] | [19] | [20]
inactive: all other assays above

O=C(O)CCSSCCC(=O)O
not listed: [4] | [5] | [19] | [20]
inactive: all other assays above

CCCCCCC#CC(=O)OC
not listed: [2] | [3] | [4] | [5] | [17] | [20]
inactive: all other assays above

CC(=O)N1CCN(c2ccc(OC[C@H]3CO[C@](Cn4ccnc4)(c4ccc(Cl)cc4Cl)O3)cc2)CC1
active: [1] 54.5 µM
inactive: [2] | [3] | [11] | [18]

O=C(N[C@H](CO)[C@H](O)c1ccc([N+](=O)[O-])cc1)C(Cl)Cl
inactive: [1] | [2] | [3] | [5] | [6] | [14] | [15] | [16] | [11] | [12]

CC(C)CCCCCCOC(=O)C1CCCCC1C(=O)OCCCCCCC(C)C (stereo unspecified)
not listed: [4] | [5] | [8] | [11] | [16] | [17] | [19] | [20]
inactive: all other assays above

O=C(O)CCCCCCCCCCCBr
not listed: [10] | [15] | [16] | [17] | [19] | [20]
inactive: all other assays above

CC(=O)Oc1ccc(C(=C2CCCCC2)c2ccc(OC(C)=O)cc2)cc1
not listed: [19]
inactive: all other assays above

O=S(=O)(O)c1cc(Cl)c(Cl)cc1Cl
not listed: [8] | [13] | [17] | [19]
inactive: all other assays above

COc1ccc(C2CNC(=O)C2)cc1OC1CCCC1 (stereo unspecified)
not listed: [13] | [19]
inactive: all other assays above

CC[C@]12CCCN3CCc4c(n(c5ccccc45)C(=O)C1)[C@@H]32
not listed: [6] | [8] | [11] | [13] | [14] | [17] | [19] | [20]
inactive: all other assays above

CCCC(=O)OC(C)(C)Cc1ccccc1
not listed: [7] | [19]
inactive: all other assays above

COC(=O)NCCC[Si](OC)(OC)OC
active: [13] 20.4 µM
not listed: [1] | [7] | [15] | [17]
inactive: all other assays above

Oc1cc2c(cc1O)[C@H]1c3ccc(O)c(O)c3OC[C@@]1(O)C2
not listed: [1] | [11] | [12] | [16] | [17] | [18]
inactive: all other assays above

— PubChem BioAssay (Tox21)
